From PubChem BioAssay (NCI)
The panel holds about 79,000 compounds, 15% with a hit somewhere; the sample as a whole holds those more often. No stated cut-off is given here; in the data, active means growth inhibition above about 70%; inactive means the rest.

Key:
[1] = NCI Yeast Anticancer Drug Screen. Data for the rad50 strain (AID 155);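 further: 0% = growth of vehicle-only cultures of the same strain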; details: S. cerevisiae rad50 strain growth inhibition; at 50.0 µM; stronger effect = higher value
Outline: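 Vehicle-treated cultures provide the reference for the growth inhibition reported for compound-exposed, repair-deficient yeast.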

[2] = NCI Yeast Anticancer Drug Screen. Data for the mec2-1 strain (AID 157); details: S. cerevisiae mec2-1 strain, at 50.0 µM, stronger effect = higher value
Outline: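 Compounds were applied to mec2-1 yeast cells. Their growth was then compared with that of vehicle-treated cultures to give growth inhibition.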

[3] = NCI Yeast Anticancer Drug Screen. Data for the sgs1 mgt1 strain (AID 161);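 further: 0% = growth of cultures given vehicle only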; details: S. cerevisiae sgs1 mgt1 strain, at 50.0 µM, stronger effect = higher value
Outline: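 Yeast cells carrying a defined DNA-repair defect were exposed to test compounds. Growth inhibition was measured relative to vehicle-treated controls.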

[4] = NCI Yeast Anticancer Drug Screen. Data for the cln2 rad14 strain (AID 165);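 further: 0% = growth equal to vehicle treated cultures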; details: S. cerevisiae cln2 rad14 strain, at 50.0 µM, stronger effect = higher value
Outline: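 Strain: cln2 rad14 yeast, altered in cell cycle control and DNA damage repair. Read-out: growth inhibition vs vehicle.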

[5] = NCI Yeast Anticancer Drug Screen. Data for the bub3 strain (AID 167); details: S. cerevisiae bub3 mutant strain, at 50.0 µM, stronger effect = higher value
Outline: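 Mutant yeast screening strain plus compound; vehicle-treated cultures serve as the 0% inhibition reference.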

[6] = NCI Yeast Anticancer Drug Screen. Data for the mlh1 rad18 strain (AID 175); details: S. cerevisiae mlh1 rad18 strain growth inhibition; at 50.0 µM; stronger effect = higher value
Outline: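 A repair-deficient yeast strain is exposed to test compound, and growth is scored relative to vehicle-treated controls.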

Measured: growth inhibition

COc1c(O)c(O)c2c(c1O)C(=O)c1cc(C)cc(O)c1C2=O
inactive: [1] -16.3% | [2] -27% | [3] -22.7% | [4] -8.45% | [5] -30% | [6] -19.4%

CCOC(C)C1C2CCCCC21 (stereo unspecified)
inactive: [1] 2.1% | [2] 0.75% | [3] 6.2% | [4] -54% | [5] 4.85% | [6] 8.75%

COc1ccc(N2N=NCC2c2ccccc2[N+](=O)[O-])cc1 (stereo unspecified)
inactive: [1] -10.6% | [2] -11.9% | [3] 14.2% | [4] -37.4% | [5] 13.6% | [6] 20.4%

NS(=O)(=O)c1ccc(Nc2c3ccccc3nc3cc(Cl)ccc23)cc1
inactive: [1] 25.6% | [2] -17.8% | [3] 6.9% | [4] 3.3% | [5] -8.5% | [6] -13.3%

CCOP(=O)(OCC)C(F)(F)Cc1cnc(C)c2c1COC(C)(C)O2
inactive: [1] -14.8% | [2] -34.8% | [3] -32.5% | [4] -16.7% | [5] 17.9% | [6] -27.3%

CC1C2=C(CC(C)(C)CC2=O)OC2=C1C(=O)CC(C)(C)C2
inactive: [1] -16.1% | [2] -7.9% | [3] -7.8% | [4] -5.3% | [5] 4.65% | [6] -3.5%

CCCCOCCC1CCNCC1
inactive: [1] -46% | [2] -44.1% | [3] -51.5% | [4] 10.8% | [5] -48% | [6] -24%

Nc1c(OS(=O)(=O)c2ccccc2)cccc1OS(=O)(=O)c1ccccc1
inactive: [1] 20.8% | [2] -2.45% | [3] 18.8% | [4] 20.7% | [5] 39.7% | [6] 37.1%

CC(C)=Cc1ccccc1C1(C)C(c2ccccc2)=C1c1ccccc1
inactive: [1] -3.35% | [2] 8.6% | [3] -9.25% | [4] 26.1% | [5] -0.3% | [6] -3.6%

NC(=O)CCCC(=O)c1cccc([N+](=O)[O-])c1
inactive: [1] -14.2% | [2] 2.2% | [3] -16.9% | [4] -42.9% | [5] -1.25% | [6] -25.4%

O=C1CCCCC/C1=C\O
inactive: [1] 2.8% | [2] -12.1% | [3] -10.6% | [4] -11.9% | [5] -23.9% | [6] 5.15%

O=C1COc2ccccc2OCCOCCOc2ccccc2OC1
inactive: [1] 11.2% | [2] -2.9% | [3] -2.7% | [4] -12.2% | [5] 2.3% | [6] -14.9%

Cc1[nH]c(=O)[nH]c1C(=O)c1ccc(-n2ccnc2)cc1
inactive: [1] -1.45% | [2] -9.75% | [3] 16.1% | [4] 16.2% | [5] 5.25% | [6] -9.15%

O=C(CCl)N1C(=O)NC(c2ccc(Cl)cc2)(c2ccc(Cl)cc2)C1=O
inactive: [1] 6.9% | [2] 12% | [3] 8.9% | [4] -4.8% | [5] -29% | [6] -3.9%

O=C1NC(O)c2cccc(F)c2O1 (stereo unspecified)
inactive: [1] 20.4% | [2] 6.3% | [3] 43.4% | [4] 31.5% | [5] 6.7% | [6] 58.9%

O=[N+]([O-])c1cccc(NSNc2cccc([N+](=O)[O-])c2)c1
inactive: [1] 18.1% | [2] 23.9% | [3] 25.6% | [4] 23.1% | [5] 6.45% | [6] 11%

O=C1c2ccccc2C(=O)c2nc3ccc(Cl)cc3cc21
inactive: [1] -12.3% | [2] -18.4% | [3] 1.35% | [4] 21.3% | [5] -12.5% | [6] -10.8%

C=CC(CO)N1CCCCC1 (stereo unspecified)
inactive: [1] -9.15% | [2] 24.6% | [3] -1.05% | [4] -8.9% | [5] -19.2% | [6] 13.9%

CC(=O)OCCS(=O)Cc1ccccc1 (stereo unspecified)
inactive: [1] -36.9% | [2] -16.5% | [3] -9.05% | [4] -41.4% | [5] 3.6% | [6] 3.15%

CC(C)CC1=C(C(=O)c2ccoc2)CC(C)C1 (stereo unspecified)
inactive: [1] 6.55% | [2] -7.6% | [3] -18.9% | [4] 12.1% | [5] 25.9% | [6] -7.1%

COc1cccc(N=Cc2ccc(C=Nc3cccc(OC)c3)cc2)c1
inactive: [1] 5.95% | [2] -9.1% | [3] 11.1% | [4] -9.35% | [5] 27.7% | [6] -12.4%

CC1(C(O)(c2ccccc2)c2ccccc2)CC1(c1ccccc1)c1ccccc1 (stereo unspecified)
inactive: [1] -21.4% | [2] -2.4% | [3] -10.9% | [4] -8.05% | [5] 1.3% | [6] -2.3%

CCOC(=O)C(=O)C1CCCC1=O (stereo unspecified)
inactive: [1] -6.9% | [2] -6.65% | [3] 2.25% | [4] -0.7% | [5] 1.7% | [6] -0.6%

CC1CCC(C)C(O)C1 (stereo unspecified)
inactive: [1] -21.9% | [2] -22.3% | [3] -19.1% | [4] 23.1% | [5] -27.8% | [6] 3.25%

COc1cccc2c(SCC(=O)Nc3ccccc3-c3ccccc3NC(=O)CSc3c4ccccc4nc4c(OC)cccc34)c3ccccc3nc12
inactive: [1] -2.4% | [2] 3.35% | [3] -15.8% | [4] -36% | [5] -2% | [6] -28.8%

Cc1cn(-c2c(C)c(C)c(-n3c(C)ccc3C)c(C)c2C)cc1C
inactive: [1] -3.1% | [2] -5.55% | [3] -6.2% | [4] -15.8% | [5] 4.85% | [6] 0%

CNc1nc(C(F)(F)F)nc(Cl)c1N
inactive: [1] 10% | [2] 2.5% | [3] 13.4% | [4] -7.95% | [5] 15.3% | [6] 7.4%

Oc1cc(OCCCc2ccc(F)cc2)cc2ccc3ccccc3c12
inactive: [1] 50.5% | [2] 43.5% | [3] 20.8% | [4] -32.5% | [5] 54% | [6] 43.1%

O=CNc1ccc(-c2ccc(NC=O)cc2)cc1
inactive: [1] 27.6% | [2] 4.5% | [3] 7.75% | [4] 13.1% | [5] -12.8% | [6] -6.4%

CC(=O)n1c(=O)c2cc3c(=O)n(-c4cccc(C#N)c4)c(=O)c3cc2c1=O
inactive: [1] -25.4% | [2] -19.4% | [3] 9.65% | [4] 7.65% | [5] 4.8% | [6] -9.65%

CN1C(=O)N(c2ccccc2)C2(CCN(CC3COc4ccccc4O3)CC2)C1=O (stereo unspecified)
inactive: [1] 4.05% | [2] -4.45% | [3] 21.6% | [4] 4.7% | [5] -6.9% | [6] 8.75%

COc1ccc(/C=C2\N=C(c3cccc(Cl)c3)OC2=O)cc1OC
inactive: [1] 14.6% | [2] 4.25% | [3] 18.2% | [4] 12.2% | [5] 6.3% | [6] -7.85%

COC1(C2COc3cc(OCc4ccccc4)ccc3C2=O)C=C2OCOC2=CC1=O (stereo unspecified)
inactive: [1] -16.6% | [2] -18% | [3] -6.6% | [4] -33% | [5] 9.45% | [6] -4.75%

OCCOc1ccccc1-c1ccccc1
inactive: [1] -28.6% | [2] -14.3% | [3] -15.5% | [4] -14% | [5] -29.5% | [6] -7.65%

Cc1cc([N+](=O)[O-])ccc1NC(=O)c1c(Cl)c(Cl)c(C(=O)Nc2ccc([N+](=O)[O-])cc2C)c(Cl)c1Cl
inactive: [1] 38.5% | [2] 28.1% | [3] 34.9% | [4] -34% | [5] 7.9% | [6] 45.1%

c1ccc(CN2COc3c(ccc4c5c(ccc34)CN(Cc3ccccc3)CO5)C2)cc1
inactive: [1] 5% | [2] -10.4% | [3] -37.5% | [4] -14.1% | [5] -19.9% | [6] -9.15%

COc1ccc(NC(=O)N(C)C)cc1OC
inactive: [1] 14.8% | [2] -5.25% | [3] -4.2% | [4] -25.6% | [5] 4.4% | [6] 15.8%

CC1(C)OC2COC(CNS(C)(=O)=O)C2O1 (stereo unspecified)
inactive: [1] 12.2% | [2] -12.2% | [3] -9.2% | [4] 5.1% | [5] 2.85% | [6] 28.4%

COc1ccc(OC)c2c(Cl)ccnc12
inactive: [1] 17.1% | [2] 15.1% | [3] 15.6% | [4] 20.8% | [5] 11.1% | [6] 24.5%

O=C(NCCN1CCCCC1)c1ccc(Br)cc1
inactive: [1] -15.2% | [2] -16.4% | [3] -12.6% | [4] -6% | [5] -18.9% | [6] -47.1%

COc1cccc(Nc2nc(N)nc(N)c2N)c1
inactive: [1] -4.2% | [2] -35.8% | [3] -6.3% | [4] 10.1% | [5] -19.6% | [6] 14%
